# Compound activity: PubChem, National Center for Advancing Translational Sciences (NCATS)
# This is one part of a sample in which hits are shown more often than they occur.
# L3MBTL1 block: blocks human L3MBTL1; Potency, µM (series often up to 57.1 µM), actives largely listed as inhibitors; AID 485360; AlphaScreen L3MBTL1–H3K9me1 peptide binding; actives 0.66% (n = 230,000); note: nearly all actives have a fitted effect of over 60% in size
#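 L3MBTL1 (50 nM) pre-complexed 30 min with biotinylated H3(1-15)K9me1 peptide (75 nM), then compounds added for 30 min at room temperature; AlphaScreen streptavidin donor/nickel chelate acceptor beads (10 ug/mL final) read after 30 min dark incubation.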
# TDP1 block: blocks human tyrosyl-DNA phosphodiesterase 1; Q9NUW8; recombinant TDP1, AlphaScreen DNA substrate cleavage; Potency, µM (top dose mostly 130 µM), actives largely listed as inhibitors; actives 0.28% (n = 350,000); AID 485290; note: nearly all actives have a fitted effect of over 40% in size
#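 Recombinant E. coli-expressed Tdp1 (1 nM) preincubated with compound 15 min at RT, then 5'-biotin/3'-phosphotyrosine-FITC DNA substrate (15 nM) added for 5 min. AlphaScreen beads (10 ug/ml) added, 10 min RT; tyrosine-FITC cleavage read as signal loss.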
# RECQ1 inh: blocks DNA unwinding by human RECQ1; P46063; Potency, µM (highest dose often 57.3 µM), usual class: inhibitors; AID 2549; actives 0.54% (n = 240,000); RECQ1 DNA unwinding, red fluorescence kinetic read; note: nearly all actives have a fitted effect of over 30% in size
#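 50 nM RECQ1T1 preincubated 15 min with compound in Tris pH 8.0 buffer with MgCl2, DTT, Tween-20 and 2.5 ug/ml poly(dI-dC); started with 200 nM TAMRA/BHQ-2 forked duplex and 2 mM ATP. Unwinding read as fluorescence (525/598 nm), two reads 2 h apart.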
# JMJD2E inh: blocks human JMJD2E demethylase activity; AID 2147; JMJD2E catalytic domain, FDH-coupled NADH fluorescence (FDH is formaldehyde dehydrogenase); Potency, µM (series often up to 57.1 µM), most hits filed as inhibitors; actives 1.6% (n = 230,000); B2RXH2; active = well fitted inhibition curve with a large enough effect, not every such curve was filed as active; inconclusive = small, poorly fitted or top-dose-only effect, or another doubt; inactive = no such curve, though single readings can be large or run the other way; note: nearly all actives have a fitted effect of over 50% in size
# Target sequence (B2RXH2 1-337 limits assumed): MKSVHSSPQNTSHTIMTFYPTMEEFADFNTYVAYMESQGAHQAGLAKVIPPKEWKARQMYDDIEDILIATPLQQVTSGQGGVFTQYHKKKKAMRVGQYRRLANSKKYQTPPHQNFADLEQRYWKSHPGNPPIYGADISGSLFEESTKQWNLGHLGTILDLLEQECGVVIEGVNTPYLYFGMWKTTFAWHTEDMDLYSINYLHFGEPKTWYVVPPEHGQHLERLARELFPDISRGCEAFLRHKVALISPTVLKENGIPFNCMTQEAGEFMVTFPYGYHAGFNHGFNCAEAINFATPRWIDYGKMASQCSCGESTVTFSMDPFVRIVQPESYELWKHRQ
# BLM inh: blocks DNA unwinding by human BLM helicase; P54132; recombinant BLM DNA unwinding, fluorescence dequenching; Potency, µM (doses to about 56.1 µM), usual class: inhibitors; actives 0.2% (n = 350,000); note: nearly all actives have a fitted effect of over 35% in size
# APE1 inh-1: blocks human APE1 abasic DNA cleavage | P27695 | recombinant APE1, TAMRA/BHQ-2 abasic DNA cleavage fluorescence | Potency, µM (titrated, usually from 65.8 µM), usual class: inhibitors | actives 0.35% (n = 350,000); note: nearly all actives have a fitted effect of over 55% in size
# Target sequence (P27695 whole entry, looked up): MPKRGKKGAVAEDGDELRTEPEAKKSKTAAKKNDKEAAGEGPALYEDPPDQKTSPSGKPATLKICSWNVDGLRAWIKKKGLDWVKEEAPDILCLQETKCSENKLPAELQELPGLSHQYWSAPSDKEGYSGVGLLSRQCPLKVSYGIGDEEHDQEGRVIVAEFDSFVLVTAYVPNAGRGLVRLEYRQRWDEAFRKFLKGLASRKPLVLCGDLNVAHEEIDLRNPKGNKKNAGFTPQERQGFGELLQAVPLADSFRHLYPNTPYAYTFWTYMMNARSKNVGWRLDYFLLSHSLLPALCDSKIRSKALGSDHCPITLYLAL
#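 Activity was derived from the fluorescence gain between first and third kinetic reads (60 s intervals, ex 525/em 598 nm) after 50 nM THF-abasic TAMRA/BHQ-2 duplex was added to 0.75 nM APE1 preincubated 15 min with compound.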
# APE1 dye cs: counter-screen for APE1 inhibitors: DNA dye displacement | shares compounds with APE1 inh-1 | DNA fluorescent dye displacement counterscreen, fluorescence | Potency, µM (titrated, usually from 28.5 µM), usual class: inhibitors | actives 7% (n = 480) | AID 2564;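 note: loss of thiazole orange fluorescence as the dye is displaced from duplex DNA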
# EndoIV counter: counter-screen for APE1 inhibitors: inhibitors of E. coli endonuclease IV | shares compounds with APE1 inh-1 | E. coli Endo IV, fluorogenic AP-site DNA cleavage | Potency, µM (top dose mostly 27.1 µM), most hits filed as inhibitors | actives 4% (n = 560) | AID 2565
# APE1 inh-2: confirmation of inhibitors of human APE1 endonuclease | shares compounds with APE1 inh-1 | purified APE1, fluorogenic abasic-site DNA cleavage | Potency, µM (doses to about 57.1 µM), hits mostly inhibitors | actives 44% (n = 750) | AID 2572; note: nearly all actives have a fitted effect of over 30% in size
# APE1 FP: compounds that displace a DNA probe from human APE1 | APE1 binding to TAMRA-labelled double-stranded DNA, fluorescence polarization displacement | actives 7% (n = 480) | Potency, µM (highest dose often 28.5 µM), actives largely listed as inhibitors | shares compounds with APE1 inh-1 | AID 2573
# Numbers stand for hits; - = inactive; ? = inconclusive; . = not tested or not shown; ! = not confirmed by another sample; [ ] = remark or other dose. Unless noted, calls come from the whole dose curve; as a rule, active = well fitted curve in the direction sought with a large enough effect; inconclusive = small, poorly fitted or top-dose-only effect, or another doubt; inactive = no such curve, though single readings can be large; an effect the other way counts as inactive or inconclusive.
SMILES,L3MBTL1 block,TDP1 block,RECQ1 inh,JMJD2E inh,BLM inh,APE1 inh-1,APE1 dye cs,EndoIV counter,APE1 inh-2,APE1 FP
CCc1cc2c(=O)c(-c3nc4ccccc4n3C)coc2c(CN2CCN(C)CC2)c1O,-[11.4 µM],50.1µM,?,?,-,?,.,.,?,.
O=C(OC1Cc2c(O)cc(O)cc2OC1c1cc(O)c(O)c(O)c1-c1c(C2Oc3cc(O)cc(O)c3CC2O)cc(O)c(O)c1O)c1cc(O)c(O)c(O)c1 (centres undefined),.,.,2.51µM,8.91µM,6.31µM,0.1µM,.,-,0.178µM,.
COc1cccc(NC(=O)CSc2nnc(-c3ccco3)c(-c3ccco3)n2)c1,.,.,.,.,-,-,.,.,.,.
COc1[nH]c(/N=C/c2ccco2)c(C#N)c1C#N,.,-,.,.,.,.,.,.,.,.
CC(=O)Nc1cccc(S(=O)(=O)N2CCCN(S(=O)(=O)c3ccc4c(c3)OCCO4)CC2)c1,.,-,.,.,.,.,.,.,.,.
COC(=O)C(C(C)=O)C1c2ccccc2C=C(C)N1C(=O)OC (centres undefined),.,-[21 µM],-[11.5 µM],-[11.4 µM],-[12.4 µM],-[12.4 µM],.,.,.,.
O=Cc1ccc2oc3nc4n(c(=O)c3c(=O)c2c1)CCCS4,.,10µM,12.6µM,-,28.2µM,?,.,.,31.6µM,.
Nc1ncc(N=Nc2cc(C(=O)O)ccc2Cl)s1,.,.,?,25.1µM,-,8.91µM,-,-,?,?
CC(C)C(C(=O)O)N1C(=O)/C(=C/C=C/c2ccco2)SC1=S (centres undefined),1.78µM,?,?,?,?,1.58µM,-,-,2.51µM,-
O=C(/C=C/c1ccc(O)c(O)c1)O[C@H](Cc1ccc(O)c(O)c1)C(=O)O,.,.,3.55µM,?,22.4µM,0.126µM,-,-,0.631µM,-
CN(C)C1CCN(CCCOc2ccc(-c3ccc(C#N)cc3)cc2)C1 (centres undefined),.,-,-,.,-,-,.,.,.,.
CC(C)(C)NC(=O)NC(=O)CSc1ncn[nH]1,.,-,-,-,-,-,.,.,.,.
Cc1cccc(OCc2nnc(SC(C)C(=O)O)n2Cc2ccccc2)c1 (centres undefined),-,-,-,-,-,-,.,.,.,.
CC(C)C[C@H](NC(=O)CN(C)C(=O)[C@H](Cc1ccccc1)NC(=O)[C@H](Cc1ccccc1)NC(=O)[C@H](CCC(N)=O)NC(=O)[C@H](CCC(N)=O)NC(=O)[C@@H]1CCCN1C(=O)[C@H](CCCCN)NC(=O)[C@@H]1CCCN1C(=O)[C@@H](N)CCCN=C(N)N)C(=O)N[C@@H](CCS(C)(=O)=O)C(N)=O,.,-,-,.,-,-,.,.,.,.
CCc1ccc(Nc2n[n+](C)c(-c3ccc(C(=O)O)cc3)s2)cc1,.,-,-,?,-,-,.,.,.,.
O=C(Nc1cc(C(=O)Nc2ccc(S(=O)(=O)O)cc2S(=O)(=O)O)cc(C(=O)Nc2ccc(S(=O)(=O)O)cc2S(=O)(=O)O)c1)Nc1cc(C(=O)Nc2ccc(S(=O)(=O)O)cc2S(=O)(=O)O)cc(C(=O)Nc2ccc(S(=O)(=O)O)cc2S(=O)(=O)O)c1,.,5.01µM,-,?,?,7.94µM,.,?,2.51µM,.
CC(C)(C)n1ncc2c(=O)n(Cc3cccc(C(F)(F)F)c3)cnc21,.,.,.,.,.,-,.,.,.,.
COC(=O)C(Cc1ccccc1)NS(=O)(=O)c1cc(Br)ccc1Br (centres undefined),.,-,-,.,-,-,.,.,.,.
C=C(C)C(=O)OCCCCCCOc1ccc(C(=O)O)cc1,-,25.1µM,-,-,-,-,.,.,?,.
O=C(O)/C=C/c1ccc(O)c(O)c1,?,-,-,0.562µM!,-,?,-,-,?,-
O=c1c(-c2ccc3c(c2)OCCO3)coc2cc(O)cc(O)c12,-,-,-,?,?,-,.,.,.,.
CCOc1ccccc1NC(=O)CN(C)S(=O)(=O)c1cccc2nsnc12,-,-,-,-,-,-,-,-,-,?
Cc1ccc(NC(=O)CN2C(=O)S/C(=C\c3cccn3-c3cccc(C(=O)O)c3)C2=O)c(C)c1,?,50.1µM,-,?,?,8.91µM,-,?,12.6µM,15.8µM
Cc1ccc(/C=c2/sc3n(c2=O)CCCN=3)o1,-,-,-,?,-,-,.,.,.,.
Cc1ccccc1NC(=O)CSc1nnc(-c2ccco2)c(-c2ccco2)n1,-,-,-,?,-,4.47µM,-,-,15.8µM,-
SMILES,L3MBTL1 block,TDP1 block,RECQ1 inh,JMJD2E inh,BLM inh,APE1 inh-1,APE1 dye cs,EndoIV counter,APE1 inh-2,APE1 FP
Nc1ccn(C2OC(CO)C(O)C2O)c(=O)n1 (centres undefined),.,-,-,-,-,-,.,.,.,.
Cc1ccc(NC(=O)CSc2nc3ccccc3c3nc(CCc4c(C)n[nH]c4C)nn23)cc1F,.,79.4µM,-,-,?,-,.,.,?,.
O=C(CCc1ccc(S(=O)(=O)N2CCOCC2)cc1)N/N=C/c1ccc(F)cc1F,-,-,-,-,-,-,.,.,.,.
O=[N+]([O-])c1ccccc1N/N=C/c1cccc(O)c1O,.,.,-,-,-,-,.,.,.,.
COc1ccc(C(CC(=O)N2CCN(c3ccccc3)CC2)c2c(OC)cc(OC)c3c(-c4ccccc4)cc(=O)oc23)cc1 (centres undefined),.,.,?,?,-,?,-,?,5.62µM,-
COc1ccc(C(=O)CSc2nnc(-c3ccco3)c(-c3ccco3)n2)cc1,?,-,-,?,?,17.8µM,?,-,?,?
Cc1cccc(CN2CC34C=CC(CC3S2(=O)=O)O4)c1 (centres undefined),.,-,-,.,-,-,.,.,.,.
CC(C)(C)OC(=O)NCc1nnc(-c2nc3ccccc3[nH]2)o1,.,-,.,.,.,.,.,.,.,.
CC(C)(C)n1ncc2c(=O)n(Cc3ccc(Cl)c(C(F)(F)F)c3)cnc21,.,.,.,.,.,-,.,.,.,.
NC(=O)c1oc2ccccc2c1NC(=O)c1nc2ccccc2s1,-,79.4µM,-,?,-,-,.,.,?,.
COc1ccc(C(CC(=O)N2CCCCC2)c2c(OC)cc(OC)c3c(-c4ccccc4)cc(=O)oc23)cc1 (centres undefined),.,.,?,?,-,25.1µM,-,?,7.94µM,14.1µM
Cc1ccccc1NC(=O)CN1C(=O)S/C(=C\c2cccn2-c2cccc(C(=O)O)c2)C1=O,?,50.1µM,?,-,-,?,.,.,?,.
Cc1c(Br)c(O)c(Br)c2sc(=O)oc12,35.5µM,-,22.4µM,31.6µM,-,?,-,-,-,-
Clc1ccc(N2N=C(c3cccs3)CC2c2ccco2)cc1 (centres undefined),-,.,-,?,-,-,.,.,-,.
